Laboratory results published in the supplement of paper PMC8253809.

Assays:
Test in all cases: growth inhibition (% activity, log2 RLU normalised to DMSO / staurosporine); higher = more growth inhibition
Conditions in all cases: 33 µM
DIPGX29 = system: DIPGX29 (H3.3 K27M diffuse intrinsic pontine glioma line)
How it was run: (§1)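 Approved drugs, at a single final concentration of about 33 μM, were applied in triplicate to pHGG cell lines and H9-derived neural stem cells for 7 days at 37 °C, 5% CO2. The growth-inhibition value is the replicate median of log2-transformed CellTiter-Glo luminescence normalised per plate to % activity between solvent and positive control wells.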

DIPGX37 = system: DIPGX37 (H3.3 K27M diffuse intrinsic pontine glioma line)
How it was run: as §1

DIPGX7 = system: DIPGX7 (H3.3 K27M diffuse intrinsic pontine glioma line)
How it was run: as §1

DIPGX9 = system: DIPGX9 (diffuse intrinsic pontine glioma line)
How it was run: as §1

HGGX39 = system: HGGX39 (paediatric high-grade glioma line)
How it was run: as §1

HGGX6 = system: HGGX6 (H3.3 G34R paediatric high-grade glioma line)
How it was run: as §1

HNSC = system: HNSC
How it was run: as §1

SUDIPGIV = system: SUDIPGIV (diffuse intrinsic pontine glioma line)
How it was run: as §1

SUDIPGVI = system: SUDIPGVI (diffuse intrinsic pontine glioma line)
How it was run: as §1

SUDIPGXIII = system: SUDIPGXIII (diffuse intrinsic pontine glioma line)
How it was run: as §1

Row | Compound | growth inhibition (DIPGX29) [%] | growth inhibition (DIPGX37) [%] | growth inhibition (DIPGX7) [%] | growth inhibition (DIPGX9) [%] | growth inhibition (HGGX39) [%] | growth inhibition (HGGX6) [%] | growth inhibition (HNSC) [%] | growth inhibition (SUDIPGIV) [%] | growth inhibition (SUDIPGVI) [%] | growth inhibition (SUDIPGXIII) [%]
1 | O=C1CCC(N2C(=O)c3ccccc3C2=O)C(=O)N1 (stereo not given) | -2.65 | -1.06 | -0.846 | -1.66 | -0.665 | -1.64 | -7.47 | -2.51 | -2.2 | -0.0477
2 | O=C(Nc1c(Cl)cncc1Cl)c1ccc(OC(F)F)c(OCC2CC2)c1 | 2.05 | 4.42 | 2.92 | 2.71 | 4.08 | 2.51 | 2.92 | 7.2 | 6.56 | -0.978
3 | Clc1ccc(CCC(Cn2ccnc2)Sc2c(Cl)cccc2Cl)cc1 (stereo not given) | 5.06 | 1.97 | 3.57 | 4.57 | 13.2 | 10.2 | 10.2 | 13.5 | 4.83 | 11.4
4 | CCCCc1oc2ccccc2c1C(=O)c1cc(I)c(OCCN(CC)CC)c(I)c1 | 11.5 | 3.87 | 16.3 | 3.8 | 8.92 | 12.4 | 34.9 | 6.94 | 3.07 | 7.05
5 | O=c1ccn([C@@H]2O[C@H](CO)[C@@H](O)[C@H]2O)c(=O)[nH]1 | -0.716 | -1.37 | 1.57 | -0.704 | 0.73 | -4.51 | 17.6 | -1.57 | -0.357 | -2.42
6 | CCCCCCCCCCOc1cc2c(O)c(C(=O)OCC)cnc2cc1OCC | -0.3 | -1.31 | 1.61 | -0.589 | 1.16 | -2.39 | 8.91 | 1.52 | -8.46 | -1.19
7 | CN1CCN(CCCN2c3ccccc3Sc3ccc(Cl)cc32)CC1 | 4.66 | 1.44 | 9.7 | -0.83 | 3.02 | 1.39 | 13.3 | -0.567 | -3.14 | -0.277
8 | CNC(=O)c1cc(Oc2ccc(NC(=O)Nc3ccc(Cl)c(C(F)(F)F)c3)c(F)c2)ccn1 | 4.67 | 2.29 | 3.66 | 2.56 | 5.15 | 5.99 | 39.1 | 1.19 | 4.32 | 59.3
9 | C[C@H]1O[C@H](O[C@H]2[C@H](O)[C@@H](O)[C@@H](O[C@H]3[C@H](O)[C@@H](O)C(O)O[C@@H]3CO)O[C@@H]2CO)[C@H](O)[C@@H](O)[C@@H]1N[C@H]1C=C(CO)[C@@H](O)[C@H](O)[C@H]1O (stereo not given in full) | -1.13 | -1.58 | -0.631 | -1.81 | -1.75 | -0.366 | -2.81 | -2.71 | -0.59 | -0.463
10 | NCCc1ccc(O)c(O)c1 | -0.86 | 1.63 | -0.591 | 0.714 | 0.908 | -1.23 | 5.73 | 1.26 | 0.907 | -1.27
11 | CC(=O)OCC(=O)[C@H]1CC[C@H]2[C@@H]3CCC4=CC(=O)CC[C@]4(C)[C@H]3CC[C@]12C | -1.69 | -0.592 | -0.0117 | -0.0895 | 1.53 | -0.537 | -2.47 | -2 | -0.651 | 5.18
12 | CN(C)[C@@H]1C(O)=C(C(=O)NCN2CCCC2)C(=O)[C@@]2(O)C(O)=C3C(=O)c4c(O)cccc4[C@@](C)(O)[C@H]3C[C@@H]12 | -1.08 | -1.26 | -0.844 | 0.66 | -0.334 | 0.151 | -2.27 | 0.0649 | 2.48 | 0.413
13 | O=NO | 0.973 | 1.57 | -0.944 | 0.322 | 0.656 | 1.76 | -0.386 | -0.178 | 1.15 | -0.00307
14 | COc1c(C)c2c(c(O)c1C/C=C(\C)CCC(=O)OCCN1CCOCC1)C(=O)OC2 | 17.5 | 14.5 | 10.6 | 15.1 | 17.2 | 15.1 | 65.5 | 8.44 | 8.42 | 7.66
15 | O=C[C@H](O)[C@@H](O)[C@H](O)CO | 1.32 | 0.386 | 0.91 | 1.55 | 1.07 | 1.49 | 0.405 | -0.641 | -1.35 | -0.863
16 | COc1ccc2cc1Oc1ccc(cc1)C[C@H]1c3c(cc4c(c3Oc3cc5c(cc3OC)CCN(C)[C@@H]5C2)OCO4)CCN1C | 1.78 | 2.93 | 1.55 | 1.36 | 3.95 | 0.797 | 3.27 | -0.21 | 3.68 | 1.63
17 | CCCc1nn(C)c2c(=O)[nH]c(-c3cc(S(=O)(=O)N4CCN(C)CC4)ccc3OCC)nc12 | 0.246 | -4.11 | 0.899 | -0.0138 | 0.834 | -0.171 | 0.834 | -2.48 | 0.71 | -0.097
18 | CCN1CCN(C(=O)N[C@@H](C(=O)N[C@@H]2C(=O)N3[C@@H]2SC(C)(C)[C@@H]3C(=O)O)c2ccccc2)C(=O)C1=O | -0.286 | 0.221 | -0.734 | -1.09 | -0.282 | 0.186 | -1.83 | -0.166 | 0.068 | -11.8

Row | Compound | growth inhibition (DIPGX29) [%] | growth inhibition (DIPGX37) [%] | growth inhibition (DIPGX7) [%] | growth inhibition (DIPGX9) [%] | growth inhibition (HGGX39) [%] | growth inhibition (HGGX6) [%] | growth inhibition (HNSC) [%] | growth inhibition (SUDIPGIV) [%] | growth inhibition (SUDIPGVI) [%] | growth inhibition (SUDIPGXIII) [%]
19 | C[C@H](CCC(=O)O)[C@H]1CC[C@H]2[C@@H]3CC[C@@H]4C[C@H](O)CC[C@]4(C)[C@H]3CC[C@]12C | -0.532 | -0.978 | -2.9 | -2.11 | 0.371 | -1.49 | -2.18 | -1.6 | -1.83 | 1.26
20 | CO/N=C(\C(=O)N[C@@H]1C(=O)N2C(C(=O)O)=C(CSC(=O)c3ccco3)CS[C@H]12)c1csc(N)n1 | -1.65 | 1.16 | -1.04 | -0.83 | 0.968 | -1.16 | -1.6 | 1.14 | -0.598 | 0.953
21 | C=C1c2c(Cl)ccc(O)c2C(=O)C2=C(O)[C@]3(O)C(=O)C(C(N)=O)=C(O)[C@@H](N(C)C)[C@@H]3[C@@H](O)[C@H]12.O=C(O)c1cc(S(=O)(=O)O)ccc1O | 3.13 | 1.57 | 2.88 | 2.29 | 8.03 | 6.26 | 8.17 | 7.96 | 4.89 | 3.19
22 | CCC(CC)[C@H](NC(C)=O)[C@@H]1[C@H](O)[C@@H](C(=O)O)C[C@H]1NC(=N)N | -0.417 | -0.255 | -0.771 | -0.84 | -1.05 | -1.09 | -1.8 | -0.387 | -0.749 | 2.27
23 | CN(N=O)C(=O)N[C@H]1C(O)O[C@H](CO)[C@@H](O)[C@@H]1O (mixture of isomers) | 0.875 | 2.37 | 2.05 | 1.8 | 0.924 | 2.69 | 2.82 | 1.45 | 2.34 | 0.628
24 | NC(=O)OCC(COC(N)=O)c1ccccc1 | 1.09 | 2.98 | 1.52 | 0.912 | 0.666 | 0.329 | 2.74 | 0.15 | 2.19 | 1.32
25 | CCOC(=O)[C@H](CCc1ccccc1)N[C@H]1CS[C@H](c2cccs2)CN(CC(=O)O)C1=O | -2.15 | 0.457 | 0.303 | -0.286 | 0.0238 | 0.0397 | 1.94 | -0.624 | -2.82 | 0.0387
26 | CCC[C@H](NC(=O)[C@@H]1[C@H]2CCC[C@H]2CN1C(=O)[C@@H](NC(=O)[C@@H](NC(=O)c1cnccn1)C1CCCCC1)C(C)(C)C)C(=O)C(=O)NC1CC1 | 0.654 | 1.66 | 1.2 | 1.41 | 1.74 | 2.24 | 3.02 | 0.139 | 1.78 | -0.0315
27 | C[N+](C)(CCOc1ccccc1)Cc1ccccc1.O=C([O-])c1cc2ccccc2cc1O | -1.73 | 0.336 | -2.4 | -0.621 | -1.29 | -2.23 | -1.38 | 2.44 | 1.1 | -1.56
28 | C[C@]12C=CC(=O)C=C1CC[C@H]1[C@@H]3C[C@@H](O)[C@](O)(C(=O)CO)[C@@]3(C)C[C@H](O)[C@@]12F | 0.877 | 1.05 | -1.73 | 3.73 | -0.649 | -0.097 | -1.58 | -3.68 | 0.457 | 1.54
29 | CC#CCn1c(N2CCC[C@@H](N)C2)nc2c1c(=O)n(Cc1nc(C)c3ccccc3n1)c(=O)n2C | -0.103 | -1.17 | -2.97 | -0.000837 | 0.6 | -0.836 | -2.39 | -2.46 | -1.81 | -0.213
30 | CC(C)n1c(/C=C/[C@@H](O)C[C@@H](O)CC(=O)O)c(-c2ccc(F)cc2)c2ccccc21 | 4.64 | 0.671 | 6.29 | 6.39 | 18.7 | 10.2 | 26.9 | 26.2 | 0.023 | 3.96
31 | CCn1cc(C(=O)O)c(=O)c2cc(F)c(N3CCNCC3)nc21 | -0.406 | 0.315 | -0.279 | -2.11 | 0.108 | -1.99 | 2.46 | 0.478 | 0.763 | 0.429
32 | CC(=O)OCC[N+](C)(C)C | 1.68 | 3.32 | 3.73 | 1.49 | 1.63 | 1.69 | 4.52 | 1.04 | 2.81 | -0.303
33 | CC(C)c1c(C(=O)Nc2ccccc2)c(-c2ccccc2)c(-c2ccc(F)cc2)n1CC[C@@H](O)C[C@@H](O)CC(=O)O | 16.8 | -10 | 21.8 | 7.54 | 42.1 | 23 | 65.6 | 32.1 | -0.629 | 39.2
34 | COc1ccccc1N1CCN(CCCNc2cc(=O)n(C)c(=O)n2C)CC1 | -0.448 | 2.3 | -0.071 | 0.0185 | 0.367 | 0.543 | 0.25 | -1.07 | -1.77 | 1.17
35 | COc1c(N2C[C@@H]3CCCN[C@@H]3C2)c(F)cc2c(=O)c(C(=O)O)cn(C3CC3)c12 | 0.967 | 2.87 | 5.33 | 1.28 | 3.99 | 2.07 | 2.61 | 0.935 | 2.05 | -1.1
36 | O=C1c2cccc3c2[C@H](CCC3)CN1[C@@H]1CN2CCC1CC2 | 1.6 | 0.267 | -0.559 | 0.719 | 1.18 | 1.03 | -3.52 | -0.551 | 0.132 | 0.79
